According to PubChem BioAssay (Tox21):
Calls of active or inactive are those of the source. A call without a number means that no potency is given here. Unless noted, the call rests on the fitted dose curve; in most records, active means well fitted curve in the direction sought with a large enough effect in the repeat runs; inconclusive means weak or mixed curves; inactive means no such curve, though single readings can be large; an effect the other way counts as inactive or inconclusive.

Columns and labels:
[1] = qHTS assay to test for compound auto fluorescence at 535 nm (green) in HEK293 cells (AID 720680)
[2] = qHTS assay to test for compound auto fluorescence at 460 nm (blue) in HEK293 cell free culture (AID 720681)
Summary of the method: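 Test compounds were pinned into cell-free culture medium (DMEM with 10% FBS) and fluorescence was read directly at Ex/Em 405/460 nm. Signals were expressed as fluorescence equivalents of triamterene, with DMSO vehicle as control.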

[3] = qHTS assay to test for compound auto fluorescence at 535 nm (green) in HEK293 cell free culture (AID 720682)
Summary of the method: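 Fluorescein serves as the green reference fluorophore; each compound's intrinsic emission at 535 nm (excitation 485 nm) is reported as an equivalent amount of that dye, measured in serum-containing DMEM without cells.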

[4] = qHTS assay to test for compound auto fluorescence at 590 nm (red) in HEK293 cell free culture (AID 720683)
Summary of the method: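 Tox21 10K library compounds were pinned into cell-free DMEM with 10% FBS and fluorescence was read at excitation 540 nm. Activity is expressed as Rose Bengal sodium equivalency.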

[5] = qHTS assay to test for compound auto fluorescence at 590 nm (red) in HepG2 cell free culture (AID 720684)
Summary of the method: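 Measured in medium alone (MEM containing 10% FBS) following pintool addition of compound; emission at 590 nm with 540 nm excitation, referenced to Rose Bengal sodium.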

[6] = qHTS assay to test for compound auto fluorescence at 460 nm (blue) in HepG2 cell free culture (AID 720685)
Summary of the method: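 Compound (23 nL) or DMSO pinned into cell-free MEM with 10% FBS; blue fluorescence read at 405/460 nm excitation/emission, expressed as auto-fluorescence equivalency to triamterene.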

[7] = qHTS assay to test for compound auto fluorescence at 535 nm (green) in HepG2 cell free culture (AID 720686)
[8] = qHTS assay to test for compound auto fluorescence at 460 nm (blue) in HepG2 cells (AID 720687)
Summary of the method: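 Cells (2,000/well in MEM with 10% FBS) attached overnight at 37 C, then were exposed to compound or DMSO for 1 hr at 37 C, 5% CO2. Fluorescence read at Ex/Em 405/460 nm, expressed as triamterene-equivalent signal.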

[9] = biological target: Glucocorticoid receptor (Homo sapiens) (UniProt P04150); assay: qHTS assay to identify small molecule agonists of the glucocorticoid receptor (GR) signaling pathway (AID 720691; active means well fitted activation curve with a large enough effect in the signal ratio in the repeat runs, not every such curve was filed as active; inconclusive means weak or mixed curves, or effect the other way; inactive means no such curve, though single readings can be large or run the other way; the % refers to the signal ratio; further: potency means the concentration at half of the fitted maximal effect); settings: GR-bla HeLa, beta-lactamase reporter ratio, 18 h; activation: at 62.4 µM (top of the series)
Summary of the method: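 GR-bla HeLa cells carrying a GRE-driven beta-lactamase reporter, exposed to compounds for 18 h at 37 C. Reporter activation read as fluorescence after 2 h with LiveBLAzer B/G FRET substrate at room temperature.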

[10] = qHTS assay to identify small molecule antagonists of the glucocorticoid receptor (GR) signaling pathway - cell viability counter screen (AID 720693); further: nearly all actives have a fitted effect of over 55% in size; further: potency means the concentration at half of the fitted maximal effect
[11] = qHTS assay for identifying genotoxic compounds that show differential cytotoxicity against isogenic chicken DT40 cell lines with known DNA damage response pathways - wild type cell line (AID 743012); further: nearly all actives have a fitted effect of over 60% in size; further: potency means the concentration at half of the fitted maximal effect
Summary of the method: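 Wild-type DT40 cells (300/well) exposed to compounds for 40 hours at 37 C/5% CO2. Viability read by CellTiter-Glo luminescence after 30 min at room temperature.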

[12] = qHTS assay to identify small molecule antagonists of the androgen receptor (AR) signaling pathway - cell viability counter screen (AID 743033; further: nearly all actives have a fitted effect of over 45% in size; further: potency means the concentration at half of the fitted maximal effect)
[13] = biological target: Androgen receptor (Homo sapiens) (UniProt P10275); assay: qHTS assay to identify small molecule agonists of the androgen receptor (AR) signaling pathway (AID 743036; active means well fitted activation curve with a large enough effect in the signal ratio in the repeat runs, with a control signal flat, not every such curve was filed as active; inconclusive means weak or mixed curves, or effect the other way; inactive means no such curve, though single readings can be large or run the other way; the % refers to the signal ratio)
Summary of the method: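 Fluorescence from a beta-lactamase FRET substrate served as read-out in AR-UAS-bla GripTite HEK293 cells. Cells were treated with DMSO-dissolved compounds for 16 h at 37C, then with LiveBLAzer B/G substrate for 2 h at room temperature.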

[14] = biological target: Androgen receptor (Homo sapiens) (UniProt P10275); assay: qHTS assay to identify small molecule agonists of the androgen receptor (AR) signaling pathway using the MDA cell line (AID 743040; further: nearly all actives have a fitted effect of over 20% in size)
Summary of the method: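 Luminescence from ONE-Glo, read after 30 min at room temperature, reflects MMTV-driven luciferase in MDA-kb2 cells (AR- and GR-responsive). Treatment lasted 16 h at 37C, 0% CO2.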

[15] = qHTS assay to identify small molecule antagonists of the androgen receptor (AR) signaling pathway using the MDA cell line - cell viability counter screen (AID 743041; further: nearly all actives have a fitted effect of over 45% in size)
Summary of the method: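 Viability counter screen run alongside the AR antagonist reporter: cells seeded 5 h before compound, R1881 added, 16 h incubation at 37C without CO2, fluorescent CellTiter-Fluor signal quantified.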

[16] = biological target: Androgen receptor (Homo sapiens) (UniProt P10275); assay: qHTS assay to identify small molecule antagonists of the androgen receptor (AR) signaling pathway using the MDA cell line (AID 743042; further: nearly all actives have a fitted effect of over 55% in size)
Summary of the method: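 MDA-kb2 cells (human breast carcinoma, stably carrying an MMTV-luciferase reporter responsive to AR and GR) were plated at 3,000 cells/well and preincubated 5 hr at 37C, then given compound plus R1881 agonist for 16 h. ONE-Glo luminescence was read.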

[17] = qHTS assay for identifying genotoxic compounds that show differential cytotoxicity against isogenic chicken DT40 cell lines with known DNA damage response pathways - Rad54/Ku70 mutant cell line (AID 743015); further: nearly all actives have a fitted effect of over 60% in size; further: potency means the concentration at half of the fitted maximal effect
[18] = biological target: Glucocorticoid receptor (Homo sapiens) (UniProt P04150); assay: qHTS assay to identify small molecule antagonists of the glucocorticoid receptor (GR) signaling pathway (AID 720692; active means well fitted inhibition curve with a large enough effect in the signal ratio in the repeat runs, not every such curve was filed as active; inconclusive means weak or mixed curves, or effect the other way; inactive means no such curve, though single readings can be large or run the other way; the % refers to the signal ratio; further: potency means the concentration at half of the fitted maximal effect)
Summary of the method: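 GR-bla HeLa cells carrying a GRE-driven beta-lactamase reporter received compound after 4 h plating, then dexamethasone (5 nM final). After 18 h at 37C, the FRET substrate was loaded for 2 h at room temperature and fluorescence read.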

[19] = qHTS assay for identifying genotoxic compounds that show differential cytotoxicity against isogenic chicken DT40 cell lines with known DNA damage response pathways - Rev3 mutant cell line (AID 743014); further: nearly all actives have a fitted effect of over 55% in size; further: potency means the concentration at half of the fitted maximal effect
[20] = biological target: Androgen receptor (Homo sapiens) (UniProt P10275); assay: qHTS assay to identify small molecule antagonists of the androgen receptor (AR) signaling pathway (AID 743035; active means well fitted inhibition curve with a large enough effect in the signal ratio in the repeat runs, not every such curve was filed as active; inconclusive means weak or mixed curves, or effect the other way; inactive means no such curve, though single readings can be large or run the other way; the % refers to the signal ratio)
Summary of the method: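 HEK293 cells stably carrying UAS-beta-lactamase reporter, 2,000/well, given compounds plus R1881 agonist and incubated 16 h at 37C. LiveBLAzer B/G FRET substrate then added for 2 h at room temperature before fluorescence reading.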

Glucocorticoid receptor (Homo sapiens), sequence (P04150 whole entry, looked up): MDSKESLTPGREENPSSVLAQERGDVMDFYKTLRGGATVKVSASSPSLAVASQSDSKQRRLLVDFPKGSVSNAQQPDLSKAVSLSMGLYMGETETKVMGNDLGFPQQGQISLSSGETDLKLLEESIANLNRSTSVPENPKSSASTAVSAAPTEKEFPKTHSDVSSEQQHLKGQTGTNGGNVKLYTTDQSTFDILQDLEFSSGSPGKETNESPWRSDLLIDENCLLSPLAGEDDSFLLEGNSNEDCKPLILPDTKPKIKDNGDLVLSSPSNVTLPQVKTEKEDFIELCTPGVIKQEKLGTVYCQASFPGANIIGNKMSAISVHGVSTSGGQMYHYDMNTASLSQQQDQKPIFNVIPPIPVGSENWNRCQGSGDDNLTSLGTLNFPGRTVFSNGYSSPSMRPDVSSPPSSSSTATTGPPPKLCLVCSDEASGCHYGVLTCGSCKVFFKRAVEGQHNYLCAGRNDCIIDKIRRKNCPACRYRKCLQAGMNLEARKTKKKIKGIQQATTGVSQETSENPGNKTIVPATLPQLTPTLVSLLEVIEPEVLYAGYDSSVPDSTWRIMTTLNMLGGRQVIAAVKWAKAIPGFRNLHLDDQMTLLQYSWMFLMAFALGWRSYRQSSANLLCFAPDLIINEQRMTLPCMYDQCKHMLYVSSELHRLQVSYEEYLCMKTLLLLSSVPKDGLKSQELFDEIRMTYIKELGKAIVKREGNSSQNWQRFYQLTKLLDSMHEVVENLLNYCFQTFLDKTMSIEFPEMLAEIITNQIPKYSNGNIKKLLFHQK
Androgen receptor (Homo sapiens), sequence (P10275 whole entry, looked up): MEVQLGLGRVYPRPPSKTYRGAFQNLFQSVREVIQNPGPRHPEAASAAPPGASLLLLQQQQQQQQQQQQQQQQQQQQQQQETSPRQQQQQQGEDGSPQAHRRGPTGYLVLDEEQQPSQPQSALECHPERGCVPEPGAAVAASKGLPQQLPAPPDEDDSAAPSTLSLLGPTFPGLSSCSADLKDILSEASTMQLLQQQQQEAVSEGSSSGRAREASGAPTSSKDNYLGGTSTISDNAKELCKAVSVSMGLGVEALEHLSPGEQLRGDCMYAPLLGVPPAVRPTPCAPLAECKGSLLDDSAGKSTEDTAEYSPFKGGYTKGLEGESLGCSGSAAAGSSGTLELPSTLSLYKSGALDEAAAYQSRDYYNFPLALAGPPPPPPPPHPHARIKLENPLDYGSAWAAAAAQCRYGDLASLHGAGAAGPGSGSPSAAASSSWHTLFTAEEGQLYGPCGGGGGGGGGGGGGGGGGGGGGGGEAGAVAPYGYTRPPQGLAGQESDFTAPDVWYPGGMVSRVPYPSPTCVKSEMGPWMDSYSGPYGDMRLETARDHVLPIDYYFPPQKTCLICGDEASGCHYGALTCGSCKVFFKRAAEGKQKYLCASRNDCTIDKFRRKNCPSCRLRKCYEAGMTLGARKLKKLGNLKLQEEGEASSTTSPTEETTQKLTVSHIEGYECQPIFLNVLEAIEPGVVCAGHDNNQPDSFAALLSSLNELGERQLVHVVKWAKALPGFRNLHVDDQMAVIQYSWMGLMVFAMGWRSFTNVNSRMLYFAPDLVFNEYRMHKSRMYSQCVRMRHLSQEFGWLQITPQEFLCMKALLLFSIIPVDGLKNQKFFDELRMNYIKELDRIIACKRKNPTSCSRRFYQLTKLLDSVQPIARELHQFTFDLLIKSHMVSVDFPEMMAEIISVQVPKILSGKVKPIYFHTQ

SMILES | Potency [1] | Potency [2] | Potency [3] | Potency [4] | Potency [5] | outcome [6] | Potency [7] | outcome [8] | Potency [9] | Potency [10] | Potency [11] | Potency [12] | Potency [13] | Potency [14] | Potency [15] | Potency [16] | Potency [17] | Potency [18] | Potency [19] | Potency [20]
CC(=O)O[C@H]1CC[C@@]2(C)C(=CC[C@@H]3[C@@H]2CC[C@]2(C)C(c4cccnc4)=CC[C@@H]32)C1 | inactive | inactive | inactive | inactive | inactive | inactive | inactive | inactive | inactive | inactive | 5.31 µM (active) | inactive | inactive | inactive | inactive | inactive |  |  |  | 
C[C@]12CCC(=O)C=C1CC[C@@H]1[C@@H]2[C@@H](O)C[C@@]2(C)[C@H]1CC[C@]2(O)C(=O)COP(=O)(O)O | inactive | inactive | inactive | inactive | inactive | inactive | inactive | inactive | 0.674 µM [inconclusive] (active) | inactive | inactive | inactive |  |  | inactive |  | inactive |  |  | 
C#C[C@]1(OC(C)=O)CC[C@H]2[C@@H]3CCC4=CC(=O)CC[C@@H]4[C@H]3CC[C@@]21C | inactive | inactive | inactive | inactive | inactive | inactive | inactive | inactive |  | 6.01 µM (active) | 4.22 µM (active) |  |  |  | inactive |  | 8.41 µM (active) | 2.13 µM (active) | 10.6 µM (active) | 
CN1CCC(CN2c3ccccc3Sc3ccccc32)C1 (stereo unspecified) | inactive | inactive | inactive | inactive | inactive | inactive | inactive | inactive |  | inactive | 5.96 µM (active) | inactive | inactive | inactive | inactive |  | 5.96 µM (active) |  | 4.22 µM (active) | 
COc1cc([C@@H]2c3cc4c(cc3C(O[C@@H]3O[C@@H]5COC(c6cccs6)O[C@H]5[C@H](O)[C@H]3O)C3COC(=O)[C@@H]32)OCO4)cc(OC)c1O (stereo partly specified) | inactive | inactive | inactive | inactive | inactive | inactive | inactive | inactive | 3.38 µM (active) |  | 0.0119 µM (active) | 0.301 µM (active) |  |  | inactive |  | 0.0011 µM (active) |  | 0.0119 µM (active) | 
CC(CN(C)C)CN1c2ccccc2Sc2ccc(C(F)(F)F)cc21 (stereo unspecified) | inactive | inactive | inactive | inactive | inactive | inactive | inactive | inactive | inactive |  | 5.96 µM (active) | inactive |  |  | inactive |  | 9.44 µM (active) |  | 7.5 µM (active) | 
CCOC(=O)C1=C(COCCN)NC(C)=C(C(=O)OC)C1c1ccccc1Cl (stereo unspecified) | inactive | inactive | inactive | inactive | inactive | inactive | inactive | inactive |  | inactive | 7.5 µM (active) | inactive |  |  | inactive |  | 13.3 µM (active) | inactive | 13.3 µM (active) | 
CCCCCc1ccc(C)cc1O | inactive | inactive | inactive | inactive | inactive | inactive | inactive | inactive |  | inactive | inactive |  | inactive | inactive | inactive | inactive |  | inactive | inactive | 
CS(=O)(=O)Nc1cc2occ(NC=O)c(=O)c2cc1Oc1ccccc1 | inactive | inactive | inactive | inactive | inactive | inactive | inactive | inactive |  | inactive | inactive | inactive |  | inactive | inactive | inactive | inactive |  | inactive | 
C=C[C@]1(C)C[C@@H](OC(=O)CSCCN(CC)CC)[C@]2(C)[C@H](C)CC[C@]3(CCC(=O)[C@H]32)[C@@H](C)[C@@H]1O | inactive | inactive | inactive | inactive | inactive | inactive | inactive | inactive |  | inactive | 5.31 µM (active) | inactive |  |  | inactive |  | 6.68 µM (active) | inactive | 5.96 µM (active) | 
C=CC[C@@H]1/C=C(\C)C[C@H](C)C[C@H](OC)[C@H]2O[C@@](O)(C(=O)C(=O)N3CCCC[C@H]3C(=O)O[C@H](/C(C)=C/[C@@H]3CC[C@@H](O)[C@H](OC)C3)[C@H](C)[C@@H](O)CC1=O)[C@H](C)C[C@@H]2OC | inactive | inactive | inactive | inactive | inactive | inactive | inactive | inactive | inactive |  | 5.31 µM (active) | inactive | inactive | inactive |  | inactive | 6.68 µM (active) |  | 4.22 µM (active) | 
COc1cc(/C=C/C(=O)N2CCN(CC(=O)N3CCCC3)CC2)cc(OC)c1OC | inactive | inactive | inactive | inactive | inactive | inactive | inactive | inactive | inactive |  | inactive | inactive | inactive | inactive | inactive | inactive | inactive |  |  | inactive
CCN(CC)CCOc1ccc(-c2nc3cc(Cl)ccc3s2)cc1 | inactive | inactive | inactive | inactive | inactive | inactive | inactive | inactive | inactive |  | 0.944 µM (active) | 23.9 µM (active) |  |  |  |  | 1.06 µM (active) |  | 1.06 µM (active) | 
